# HPGD inh – qHTS Assay for Inhibitors of HPGD (15-Hydroxyprostaglandin Dehydrogenase); 15-hydroxyprostaglandin dehydrogenase [NAD(+)] (Homo sapiens), P15428; purified HPGD, NADH fluorescence kinetic, PGE2 substrate; Potency, µM, inactives show at the highest dose activity change, negative = inhibition, hits mostly inhibitors; actives 4.3% (n = 150,000); further: potency means the concentration at half of the fitted maximal effect
# Target sequence (P15428 whole entry, looked up): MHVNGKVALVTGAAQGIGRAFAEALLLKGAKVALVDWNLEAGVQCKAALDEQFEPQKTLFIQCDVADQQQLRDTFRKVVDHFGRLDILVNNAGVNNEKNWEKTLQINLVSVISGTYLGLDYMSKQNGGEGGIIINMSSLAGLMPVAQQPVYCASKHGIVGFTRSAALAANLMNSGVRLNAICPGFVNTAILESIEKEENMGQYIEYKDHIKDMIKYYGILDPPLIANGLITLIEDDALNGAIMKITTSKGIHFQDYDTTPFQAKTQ
#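 20 nM HPGD preincubated 15 min at room temperature with compound in 50 mM Tris-HCl pH 8, 0.01% Tween 20. Started with 1 mM NAD+ and 30 uM prostaglandin E2; NADH fluorescence (360/450 nm) read 5 times over 30-s intervals, last minus first.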
# ALDH1A1 inh – qHTS Assay for Inhibitors of Aldehyde Dehydrogenase 1 (ALDH1A1). Aldehyde dehydrogenase 1A1 (Homo sapiens), P00352. Purified ALDH1A1, NADH fluorescence, propionaldehyde substrate. Potency, µM (series often up to 75.3 µM), for the others: at the top dose activity, negative = inhibition, hits mostly inhibitors. actives 7.3% (n = 220,000);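 further: potency means the concentration at half of the fitted maximal effect; plate controls were no enzyme wells and a reference inhibitor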
# PNC inhibitor – High Content Assay for Compounds that inhibit the Assembly of the Perinucleolar Compartment; actives 3.1% (n = 140,000); activity change (PNC), negative = inhibition, % at 10 µM; PC3M PTB-GFP, PNC prevalence imaging, 16 h; hits give low values;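 active means readout at or below -70, meaning at least 70% loss of cells showing the perinucleolar compartment, a nuclear body marking cancer cells; inconclusive means readout between -30 and a set limit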;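 further: plate controls were DMSO wells for no effect and camptothecin positive control wells for full effect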
#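 Read-out is percentage of cells bearing a perinucleolar compartment, from automated 20x imaging of fixed, Hoechst-stained PC3M PTB-GFP cells. Cells were seeded 4 h, then exposed 16 h to compound (23 nl of library stock) in duplicate plates.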
# * = called active by the depositor; ? = inconclusive; . = no result given; ! = a repeat was not active; [ ] = another dose, or the depositor's remark. Rows were chosen to be rich in hits. Some 11% of all compounds tested hit in one or more screens of this group. Unless noted, the call rests on the fitted dose curve; in most records, active means well fitted inhibition curve with a large enough effect (not every such curve was filed as active); inconclusive means small, poorly fitted or top-dose-only effect, or another doubt; inactive means no such curve, though single readings can be large or run the other way. Unless noted, on the % scale 0 is the no-effect control and ±100 the full control effect.
SMILES,HPGD inh,ALDH1A1 inh,PNC inhibitor
Cc1nc2sc(C(c3ccc(F)cc3)N3CCN(C(=O)c4ccco4)CC3)c(O)n2n1 (stereo not drawn),-7.9%,1.3%,-28.6
Cc1ccc(C)n1-c1ccc(C(=O)N/N=C/c2ccncc2)cc1,.,17.8µM*,.
O=C(OCc1ccc(F)cc1)c1ccc2ccccc2n1,.,-15.2%,.
Cc1csc(=Nc2c(C)n(C)n(-c3ccccc3)c2=O)n1Cc1ccccc1,-5.9%,3.2%,?
COc1cccc(NCc2cc3c(C(C)(C)C)nn(-c4ccccc4)c3[nH]c2=O)c1,?,12.6µM*,34.7
CN(C)CCCNc1ccc(S(N)(=O)=O)cc1[N+](=O)[O-],-0.5%,7.9%,8.0
O/N=C1\CCCc2ccc(Cl)cc21,-15.7%,10.4%,-24.5
NC(=O)C1CCN(C(=O)OCc2ccccc2)CC1,-7.0%,9.3%,31.5
COC(=O)c1c(NC(=O)Cn2cnc([N+](=O)[O-])n2)sc2c1CCC(C)C2 (stereo not drawn),11.2µM*,-7.9%,?
O=[n+]1c2c(n([O-])c3cc(F)ccc31)CCCC2,-21.9%,-2.0%,?
O=C(NNc1ccc([N+](=O)[O-])cc1)c1ccccc1Cl,.,-4.9%,.
Cc1ccc(N(CC(=O)NCc2ccncc2)S(C)(=O)=O)cc1Cl,.,?,-84.4*
COc1ccc(NC(=O)CCSc2cc(C)c3ccccc3n2)cc1,-4.4%,6.1%,-17.2
COC(=O)CSc1nsc(SCC(=O)OC)c1C#N,-9.4%,-3.7%,?
CCOC(=O)c1c(C#N)c(SCC(=O)Nc2ccc(OC)cc2)nc2c1CN(CC)CC2,-14.4%,-4.0%,-12.9
O=C(O)COc1cnc2ccccc2n1,.,-0.2%,.
O=C(O)C1CC=CCC1C(=O)Nc1ccc(S(=O)(=O)N2CCCc3ccccc32)cc1 (stereo not drawn),-14.7%,22.4µM*,9.4
CCc1ccc([C@@H]2C[C@H]3CN(Cc4ccccc4OC)C(=O)[C@]34CCCN24)cc1,.,0.9%,.
O=C(c1cccnc1)c1cccnc1,-15.3%,-5.7%,-123.8*
CC(C)Cc1ccc(/C=C/C(=O)N2CCOCC2)cc1,.,-1.6%,.
CCOc1ccc(C2c3cc(OC)c(OC)cc3CC(=O)N2c2ccc(OC)cc2)cc1 (stereo not drawn),-5.4%,?,25.3
CCS(=O)(=O)NCC(c1cccnc1)N1CCN(c2ccccc2)CC1 (stereo not drawn),3.0%,-4.2%,18.6
CCOc1ccc(S(=O)(=O)Nc2nc3ccc(OC)cc3s2)cc1,-23.4%,4.9%,1.8
COc1cc(NC(=O)CN2CCN(c3ccccc3F)CC2)c(C)cc1[N+](=O)[O-],-10.2%,-3.0%,?
CC1CCC(C(C)C)C(OP(=O)(c2ccc(N(C)C)cc2)C(O)c2cccnc2)C1 (stereo not drawn),-1.5%,-1.7%,-113.8*
SMILES,HPGD inh,ALDH1A1 inh,PNC inhibitor
O=C(CCN1C(=O)C2CCCCC2C1=O)Nc1ccc(F)c(F)c1F (stereo not drawn),.,10µM*,.
CCN(CC)c1ccc(/C=C/C(=O)c2cccnc2)cc1,.,-1.6%,.
COc1cccc(-c2noc(CCC(=O)NCC3CCCO3)n2)c1 (stereo not drawn),.,5.1%,.
CCN1C(=O)c2cccc3c(S(=O)(=O)NCCc4c[nH]c5ccccc45)ccc1c23,-9.0%,14.1µM*,7.1
CCOC(=O)N1CCN(C(=O)CSc2nc3c(cnn3-c3ccc(Cl)cc3)c(=O)[nH]2)CC1,-6.7%,-1.1%,27.7
COC(=O)CN(n1cnnc1)S(=O)(=O)c1ccccc1Cl,-10.1%,-2.2%,?
C[C@@H](C(=O)Nc1ccc2ccccc2c1)[C@H]1C[C@]1(C)[C@H](NC(=O)OCc1ccccc1)c1ccccc1,-23.5%,12.6µM*,-9.0
COc1ccc(C(=O)NCC(O)COc2ccc(C(C)(C)C)cc2)cc1[N+](=O)[O-] (stereo not drawn),-3.6%,-13.6%,-14.9
O=C(Cn1cc2c(n1)CCCC2)Nc1ccccc1Br,?,1.9%,?
CC1CCCN(C(=O)CSc2nnc(-c3cccnc3)n2C2CCCCC2)C1 (stereo not drawn),?,-9.8%,-14.1
COC(=O)C1=C(C(=O)OC)[C@@H]2N(Cc3ccccc3)c3ccccc3[C@@]23C[C@@H](C(=O)OC)N=C3N1,-2.7%,8.3%[13.5 µM],.
NC(=O)c1c(NC(=O)C2CCCO2)sc2c1CCCCC2 (stereo not drawn),?,20µM*,-22.4
O=C(COc1ccc(Br)cc1Cl)NC1CCCCC1,11.2µM*,6.0%,19.4
O=C1C=CC(=C(c2ccc(O)cc2)c2ccc(O)cc2)C=C1,14.1µM*,-10.5%,.
OCCCNC(=S)NC1CCCC1,.,0.0%,.
COc1ccc(C(=O)NC(C(=O)NCc2ccccn2)C(C)C)cc1 (stereo not drawn),0.2%,19.6%,13.1
CCCOc1ccc(Br)cc1/C=N/O,10µM*,-2.2%,-16.6
Cn1cc(C(=O)Nc2ccc(F)c(Cl)c2)cn1,-4.7%,12.5%,-23.4
O=C(c1ccccc1)N1CCN(c2nc3ccc([N+](=O)[O-])cc3s2)CC1,.,10µM*,.
COC(=O)c1ccc(NC(=O)C2CCCN2S(=O)(=O)c2ccc(C)cc2)cc1 (stereo not drawn),-3.4%,11.0%,-119.3*
CC1CCCN(C(=O)C(C)Nc2cc(Cl)ccc2N2CCOCC2)C1 (stereo not drawn),.,10µM*,.
COc1ccc(Nc2nnc(SCC(=O)NC(=O)Nc3ccc4c(c3)OCCO4)s2)cc1,.,-10.4%,.
CC1CCCCN1C(=O)c1cnn2c(C(F)(F)F)cc(-c3ccco3)nc12 (stereo not drawn),7.08µM*,-5.0%,1.5
N#C/C(=C/c1ccc(N2CCCCCC2)o1)c1ccc(Cl)cc1,?,7.94µM*,-4.1
CC1=NOC2(C1)N(C)c1ccccc1C2(C)C (stereo not drawn),-5.7%,-0.8%,-15.1
SMILES,HPGD inh,ALDH1A1 inh,PNC inhibitor
CC1=C(/C=C/C(C)=C/C=C/C(C)=C/C=C/C=C(C)/C=C/C=C(C)/C=C/C2=C(C)C(=O)CCC2(C)C)C(C)(C)CCC1=O,-12.8%,-3.2%,.
O=C(O)/C(=C\c1ccccc1Cl)c1ccc(S(=O)(=O)N2CCCCC2)s1,.,?,-23.3
CC(NC(=O)Nc1ccc(Cl)cc1)C(c1cccs1)N1CCOCC1 (stereo not drawn),-0.5%,9.6%,-19.0
CN(CCCNC(=O)C1CCCN(S(=O)(=O)c2cnc[nH]2)C1)c1ccccc1 (stereo not drawn),-9.6%,?,10.0
Cc1cccc(N2CC(O)=C(c3nc4ccccc4n3C)C2=N)c1,11.2µM*,5.9%,?
O=C(CSc1cccc[n+]1[O-])Nc1cccc(S(=O)(=O)NC2=NCCCCC2)c1,.,-3.0%,.
COc1ccccc1CNC(=O)c1ccc2c(=O)n(CCCN3CCCC3=O)c(=S)[nH]c2c1,.,2µM*,.
Cc1ccc(C(=O)N/C(=C/c2cn(-c3ccccc3)nc2-c2ccccc2)C(=O)O)cc1,.,11.2µM*,.
COc1ccc(/C(O)=C2/C(=O)C(=O)N(CCCN(C)C)C2c2cccc(Cl)c2)cc1OC (stereo not drawn),-1.4%,2.6%,-27.7
O=P(O)(O)OP(=O)(O)O,-3.3%,-0.6%[13.5 µM],.
COc1ccc2nc(SCC(=O)NN)cc(C)c2c1,-19.3%,12.6µM*,22.8
O=C(NCc1ccncc1)C12CC3CC(CC(C3)C1)C2,-17.9%,?,44.1
O=C(c1ccc(Cl)c(S(=O)(=O)NCc2ccco2)c1)N1CCN(c2ccc(F)cc2)CC1,-4.3%,4.3%,-13.6
CCOc1ccc(N2C(=O)CC(NCCNc3ccc([N+](=O)[O-])cn3)C2=O)cc1 (stereo not drawn),.,0.891µM*,.
O=C(NCc1ccc2c(c1)OCO2)C1CCC(CNc2c(N3CCCC3)c(=O)c2=O)CC1 (stereo not drawn),-26.2%,13.9%,?
C=CCSC1=N/C(=C\C=C\c2ccco2)C(=O)S1,-23.1%,20µM*,24.4
Cc1c(NC(=O)/C(C#N)=C/c2ccccc2)c(=O)n(-c2ccccc2)n1C,.,-11.7%,.
Cc1ccccc1NC(=O)C1CCN(c2cc(-c3ccccc3)nc3ncnn23)CC1,?,?,-113.7*
NC(=O)c1cc(N)ccc1N1CCCC1,-11.6%,-2.9%,8.7
COc1cccc(-c2noc(CCCC(=O)N3CCOCC3)n2)c1,.,1.7%,.
C=CCSc1nc(C)cc(C(=O)OCC)c1C#N,.,-9.5%,.
O=C(CSc1nc2ccccc2s1)N1CCOCC1,-28.5%,?,16.0
Cc1ccc(OCC(=O)NCC2CCCO2)c(C)c1 (stereo not drawn),.,0.8%,.
CCOC(=O)c1ccc(N2C(=O)CC(C(=O)OC)=C2C)cc1,-16.5%,-20.1%,?
